# Inconclusive results are not listed. Entries that show only a call come without a potency. Values without a mark were called inactive. The source made the active and inactive calls. Calls come from the whole dose curve; as a rule, active = well fitted cell-killing curve with a large enough effect in the repeat runs; inconclusive = weak or mixed curves; inactive = flat fitted curve, though single readings scatter.
# Test: qHTS RealTime-Glo MT Cell Viability Assay in HepG2 cells - 24 hour (AID 1224867); note: nearly all actives have a fitted effect of over 50% in size
# Settings: RealTime-Glo luminescence; series mostly up to 76.8 µM
# From the text: U.S. Tox21 Program National Center for Advancing Translational Sciences [NCATS] NIH Chemical Genomics Center [NCGC] U.S. Environmental Protection Agency [EPA] National Institutes of Environmental Health Sciences [NIEHS] National Toxicology Program [NTP] U.S. Food and Drug Administration [FDA] Tox21 Assay Overview: Measure of cell viability is critical in the cell-base assay. Analysis of cell viability is necessary for the characterization of cell responses to cytotoxic drugs and environmental stress. A RealTime-Glo MT Cell Viability Assay to monitor cell viability in real time of continues cell culture during 40 hours of compound treatment was used to screen Tox21 10K library compounds in HepG2 cells. The RealTime-Glo MT Cell Viability Assay is a nonlytic, homogeneous, bioluminescent method to measure cell viability in real time using a simple, plate-based method. The assay involves adding NanoLuc luciferase and a cell-permeant prosubstrate to cells in culture. Viable cells reduce the proprietary prosubstrate to generate a substrate for NanoLuc luciferase. This substrate diffuses from cells into the surrounding culture medium, where it is rapidly used by the NanoLuc Enzyme to produce a luminescent signal. The signal correlates with the number of viable cells, making the assay well suited for cytotoxicity studies.
# Tox21 Assay Protocol Summary: The mixture of HepG2 cell suspension and reagents were dispensed at 600cells/6 ul/well in 1536-well tissue culture treated black solid bottom plates using a Multidrop dispenser. After the assay plates were incubated at a 37 C/5% CO2 incubator for 5 hours, 23 nL of compounds dissolved in DMSO, positive and negative controls was transferred to the assay plate by a pintool work station. The plates were incubated at 37 C for 40 hours. The luminescence intensity were measured at 0h, 8h, 16h, 24h, 32h and 40h time points using ViewLux plate reader during compound treatment.
SMILES,Potency,"activity change, negative = cytotoxicity"
CCOC(=O)c1cccc(N)c1,inactive,–
CC/C=C\CC/C=C/C(OCC)OCC,inactive,–
Cc1sccc1Br,inactive,–
CC(C)(c1ccc(O)cc1)c1ccc(O)cc1,inactive,–
COC(=O)c1c(Cl)c(Cl)c(C(=O)OC)c(Cl)c1Cl,inactive,–
CCCCOCCOCCOCCCC,inactive,–
FC(F)OC(Cl)C(F)(F)F (stereo not given),inactive,–
c1ccc([C@H]2CN3CCSC3=N2)cc1,inactive,–
CCS(=O)(=O)c1ccc(OC)c(C(=O)OC)c1,inactive,–
Cn1c(N)c(N=O)c(=O)n(C)c1=O,inactive,–
CO[C@]12C[C@@H](COC(=O)c3cncc(Br)c3)CN(C)[C@@H]1Cc1cn(C)c3cccc2c13,inactive,–
C=CCCCCCCCCC=O,inactive,–
NC(=O)COCCN1CCN(C(c2ccccc2)c2ccc(Cl)cc2)CC1 (stereo not given),inactive,–
Cc1cc2c(cc1S(N)(=O)=O)S(=O)(=O)CCC2,inactive,–
CN(C)CCCNCCCN(C)C,inactive,–
COC(=O)[C@@H](N)Cc1ccc(O)c(O)c1,inactive,–
O=C1CCCN1C1CCCCC1,inactive,–
CCCN(CCC)CCc1cccc2c1CC(=O)N2,inactive,–
CN1CCC(=C2c3ccccc3CC(=O)c3sccc32)CC1,inactive,–
CCC(C)C1CCCCC1=O (stereo not given),inactive,–

SMILES,Potency,"activity change, negative = cytotoxicity"
Oc1ccc(C2CNCCc3c2cc(O)c(O)c3Cl)cc1 (stereo not given),inactive,–
COc1nc(N)nc2c1ncn2[C@@H]1O[C@H](CO)[C@@H](O)[C@@H]1O,inactive,–
CN(C)CCCSc1ccccc1NC(=O)/C=C/c1ccccc1,inactive,–
O=C1CC2CC1C1CCCC21 (stereo not given),inactive,–
COCCCOCCCOC,inactive,–
Brc1c(NC2=NCCN2)ccc2nccnc12,inactive,–
Cc1cccc(C)c1NC(=O)C(C)N (stereo not given),inactive,–
NC(=O)Nc1ccccc1,inactive,–
COC(=O)CC(C)=O,inactive,–
OC[C@]1(O)OC[C@@H](O)[C@H](O)[C@@H]1O,inactive,–
O=C(O)CN(CCOCCOCCN(CC(=O)O)CC(=O)O)CC(=O)O,–,-0.276% [at 0.29 µM]
N=C(N)c1ccc2cc(OC(=O)c3ccc(N=C(N)N)cc3)ccc2c1,inactive,–
O=C(O)CCCl,inactive,–
O=C(O)CNC(=O)c1ccc([N+](=O)[O-])cc1,inactive,–
COc1c(N2C[C@@H]3CCCN[C@@H]3C2)c(F)cc2c(=O)c(C(=O)O)cn(C3CC3)c12,inactive,–
C[C@@H]1CCN(C(=O)[C@H](CCCN=C(N)N)NS(=O)(=O)c2cccc3c2NC[C@H](C)C3)[C@@H](C(=O)O)C1,inactive,–
CC1=CC(C)C(C=O)CC1 (stereo not given),inactive,–
O=C(O)COc1nn(Cc2ccccc2)c2ccccc12,inactive,–
OC(CCN1CCCCC1)(c1ccccc1)C1CC2C=CC1C2 (stereo not given),inactive,–
CC(=O)CC(C)C,inactive,–

# — PubChem BioAssay (Tox21)
